Test results from PubChem BioAssay AID1035475 (Broad Institute, 2014).
Potency and affinity values are given separately. Inconclusive results are not listed. Entries that show only a call come without a potency. Calls of active or inactive are those of the source.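 The calls were made as follows: active = fluorescent signal drops by 40% or more, counted as a hit; inconclusive = no clear call, values can overlap the other calls; inactive = the rest, including any activity in the opposite direction.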

Experiment: blockers of FN fibrillogenesis by fibroblasts – AH1F cells, Alexa488-FN fluorescence, cherry-picks, dose response (AID 1035475);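 also: AH1F fibroblasts incorporating labeled fibronectin into their extracellular matrix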
Conditions: Alexa488-fibronectin deposition fluorescence, overnight; series mostly up to 35 µM

For `C[C@H](CO)N1C[C@H](C)[C@H](CN(C)Cc2ccccc2)Oc2ncc(-c3ccccc3)cc2C1=O`, which outcome is on record?
Its outcome is “inactive”.

Which outcome does the source give for `CO[C@H]1CN(C)C(=O)c2ccc(NC(=O)c3ccc(-c4ccccc4)cc3)cc2OC[C@@H](C)NC[C@H]1C` here?
Its outcome is “inactive”.

With `CO[C@@H]1CN(C)C(=O)c2ccc(NC(=O)c3ccc(-c4ccccc4)cc3)cc2OC[C@H](C)NC[C@@H]1C` as the compound, how does the outcome read?
Its outcome is “inactive”.

With `CN1c2ccc(-c3ccccc3)cc2[C@@H]2[C@@H](CCN2C(=O)CN2CCOCC2)[C@@H]1CO` as the compound, how does the outcome read?
Its outcome is “inactive”.

With `CN1c2ccc(-c3ccccc3)cc2[C@@H]2[C@@H](CCN2C(=O)CN2CCOCC2)[C@H]1CO` as the compound, how does the outcome read?
The outcome was “inactive”.

Which outcome does the source give for `O=C(CN1CCCC1)Nc1ccc(Oc2ccc(NC(=O)CN3CCCC3)cc2)cc1` here?
The outcome was “inactive”.

For `C[C@H]1CN([C@@H](C)CO)C(=O)c2cc(-c3ccccc3)cnc2O[C@H]1CN(C)C(=O)c1cccc(F)c1`, which outcome is on record?
Its outcome is “inactive”.

Which outcome does the source give for `N#C[C@H]1[C@@H](c2ccccc2C2=CCCCC2)[C@@H](CO)N1S(=O)(=O)c1ccccc1` here?
The outcome was “inactive”.

Which outcome does the source give for `N#C[C@@H]1[C@@H](c2ccccc2C2=CCCCC2)[C@H](CO)N1S(=O)(=O)c1ccccc1` here?
Its outcome is “inactive”.

With `O=C(Nc1ccccc1F)N1C[C@@H]2[C@H](c3ccccc31)[C@H](CO)N2C(=O)C1CCOCC1` as the compound, how does the outcome read?
Its outcome is “inactive”.

Which outcome does the source give for `C[C@H](O)C#Cc1ccc2c(c1)O[C@H](CN(C)C)[C@H](C)CN([C@H](C)CO)S2(=O)=O` here?
Its outcome is “inactive”.

With `Cc1ccccc1S(=O)(=O)N1CC[C@H]2[C@H](CO)Nc3ccc(-c4ccc(C#N)cc4)cc3[C@H]21` as the compound, how does the outcome read?
The outcome was “inactive”.

Which outcome does the source give for `N#C[C@@H]1[C@H](c2ccccc2C2=CCCCC2)[C@@H](CO)N1S(=O)(=O)c1ccccc1` here?
The outcome was “inactive”.

With `N#C[C@H]1[C@H](c2ccccc2C2=CCCCC2)[C@H](CO)N1S(=O)(=O)c1ccccc1` as the compound, how does the outcome read?
Its outcome is “inactive”.

For `Cc1ccn2cc(-c3ccc(NC(=O)c4ccco4)cc3)nc2c1`, which outcome is on record?
Its outcome is “inactive”.

Which outcome does the source give for `CO[C@H]1CN(C)C(=O)c2cc(NC(=O)Nc3ccc(C(F)(F)F)cc3)ccc2OC[C@H](C)NC[C@H]1C` here?
Its outcome is “inactive”.

Which outcome does the source give for `C[C@@H]1CN([C@H](C)CO)C(=O)c2cc(-c3ccccc3)cnc2O[C@H]1CN(C)Cc1ccccc1` here?
Its outcome is “inactive”.

For `Cc1ccc(O)c(-c2cc(-c3cccc(Br)c3)n[nH]2)c1`, which outcome is on record?
The outcome was “inactive”.

Which outcome does the source give for `Nc1nc(-c2cc3c(cc2Cl)OCCO3)cs1` here?
Its outcome is “inactive”.

Which outcome does the source give for `c1ccc2[nH]c(SCc3cn4cccnc4n3)nc2c1` here?
Its outcome is “inactive”.

For `CC(C)C(=O)Nc1ccc2c(c1)C(=O)N(C)[C@@H]1CC[C@H](CC(=O)O)O[C@@H]1CO2`, which outcome is on record?
Its outcome is “inactive”.

For `C[C@@H]1CN([C@@H](C)CO)C(=O)c2cc(-c3ccccc3)cnc2O[C@@H]1CN(C)C(=O)c1cccc(F)c1`, which outcome is on record?
The outcome was “inactive”.

Which outcome does the source give for `C[C@@H]1CN([C@H](C)CO)C(=O)c2cc(NC(=O)C3CCCCC3)ccc2O[C@@H]1CN(C)Cc1ccc(-c2ccccc2)cc1` here?
Its outcome is “inactive”.

With `C[C@@H]1CN([C@@H](C)CO)C(=O)c2cc(-c3ccccc3)cnc2O[C@@H]1CN(C)Cc1ccccc1` as the compound, how does the outcome read?
Its outcome is “inactive”.

With `COc1ccc([N+](=O)[O-])cc1NS(=O)(=O)c1ccc(C(=O)N2CCCC2)cc1` as the compound, how does the outcome read?
The outcome was “inactive”.

With `Fc1cnc(N2CCN(c3ccccc3)CC2)nc1N1CCN(c2ccccc2)CC1` as the compound, how does the outcome read?
Its outcome is “inactive”.

With `S=C(NCC1CCCO1)Nc1ccc(Cl)cc1Cl` (stereo not given) as the compound, how does the outcome read?
Its outcome is “inactive”.

For `C[C@H](CO)N1C[C@H](C)[C@@H](CN(C)C(=O)c2cccc(F)c2)Oc2ncc(-c3ccccc3)cc2C1=O`, which outcome is on record?
The outcome was “inactive”.

For `O=C(c1cccnc1)N1C[C@@H]2[C@H](c3ccccc31)[C@H](CO)N2CC1CCCC1`, which outcome is on record?
The outcome was “inactive”.

For `CCC(C)(C)NC(=O)C(OC(=O)c1ccco1)c1ccccc1OC` (stereo not given), which outcome is on record?
Its outcome is “inactive”.

Which outcome does the source give for `CO[C@@H]1CN(C)C(=O)c2ccc(NC(=O)c3ccc(-c4ccccc4)cc3)cc2OC[C@@H](C)NC[C@@H]1C` here?
Its outcome is “inactive”.

With `COC(=O)C[C@H]1CC[C@@H]2[C@H](COc3ccc(NC(=O)Cc4cccs4)cc3C(=O)N2C)O1` as the compound, how does the outcome read?
The outcome was “inactive”.

Which outcome does the source give for `COc1ccc(CN(C2CCCC2)S(=O)(=O)c2ccc(-n3cnnn3)cc2)cc1OC` here?
Its outcome is “inactive”.

Which outcome does the source give for `CO[C@H]1CN(C)C(=O)c2cc(NC(=O)Nc3ccc(Cl)c(Cl)c3)ccc2OC[C@@H](C)NC[C@@H]1C` here?
The outcome was “inactive”.

With `O=C(CCC(=O)c1cccs1)NCc1cccnc1` as the compound, how does the outcome read?
The outcome was “inactive”.
